Test results reported in PubChem BioAssay (NCI).
The panel holds about 79,000 compounds, 15% with a hit somewhere; the sample as a whole holds those more often. The source made the active and inactive calls. Cut-off read from the data, not from the text of the source: active = growth inhibition above about 70%; inactive = the rest.

Columns and labels:
[1] = NCI Yeast Anticancer Drug Screen. Data for the rad52 strain (AID 147);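 note: 0% = growth of vehicle-treated control cultures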; details: S. cerevisiae rad52 mutant growth inhibition, active compounds read high
Summary of the method: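 Here a repair-compromised yeast strain receives each compound; its growth is then quantified and normalised to vehicle-only controls.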

[2] = NCI Yeast Anticancer Drug Screen. Data for the wt1 strain (AID 149);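 note: 0% = growth of vehicle-treated wt1 cultures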; details: S. cerevisiae wt1 strain (SPY 50644) growth inhibition, active compounds read high
Summary of the method: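 The wt1 strain was treated with compounds, and growth was compared with vehicle-treated cultures to give inhibition.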

[3] = NCI Yeast Anticancer Drug Screen. Data for the rad50EPP+ strain (AID 151);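 note: 0% = growth of vehicle-treated control cultures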; details: S. cerevisiae rad50 mutant strain, active compounds read high
Summary of the method: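 Read-out is yeast growth inhibition relative to vehicle; cells used were the rad50EPP+ strain.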

[4] = NCI Yeast Anticancer Drug Screen. Data for the rad50 strain (AID 155);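 note: 0% = growth of vehicle-only cultures of the same strain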; details: S. cerevisiae rad50 strain growth inhibition, active compounds read high
Summary of the method: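 Cells are treated with compound, grown, and their growth is then scored against vehicle-only cultures of the same repair-deficient yeast strain.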

[5] = NCI Yeast Anticancer Drug Screen. Data for the mec2-1 strain (AID 157); details: S. cerevisiae mec2-1 strain, active compounds read high
Summary of the method: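 Using mec2-1 yeast: add compound, measure growth, express inhibition versus vehicle-treated cultures.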

[6] = NCI Yeast Anticancer Drug Screen. Data for the rad14 strain (AID 159);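 note: 0% = growth of vehicle-treated control cultures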; details: S. cerevisiae rad14 strain growth inhibition, active compounds read high
Summary of the method: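 Readout: yeast growth inhibition, referenced to vehicle-only cultures. Strain bears a defined alteration in DNA damage repair.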

[7] = NCI Yeast Anticancer Drug Screen. Data for the sgs1 mgt1 strain (AID 161);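 note: 0% = growth of cultures given vehicle only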; details: S. cerevisiae sgs1 mgt1 strain, active compounds read high
Summary of the method: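 Percent growth inhibition was derived by comparing compound-exposed mutant yeast with vehicle-exposed cultures. The strain carries alterations in DNA damage repair.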

[8] = NCI Yeast Anticancer Drug Screen. Data for the CLN2oe strain (AID 163);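 note: 0% = growth of vehicle-only control cultures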; details: S. cerevisiae CLN2oe strain, active compounds read high
Summary of the method: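 Whole-cell yeast growth assay. A strain engineered for altered cell-cycle control received compound, and inhibition relative to vehicle-treated cultures was recorded.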

[9] = NCI Yeast Anticancer Drug Screen. Data for the cln2 rad14 strain (AID 165);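 note: 0% = growth equal to vehicle treated cultures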; details: S. cerevisiae cln2 rad14 strain, active compounds read high
Summary of the method: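 Yeast strain cln2 rad14, bearing defects in cell cycle control and DNA repair, serves as the test system; values reflect growth inhibition compared with vehicle.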

[10] = NCI Yeast Anticancer Drug Screen. Data for the bub3 strain (AID 167); details: S. cerevisiae bub3 mutant strain, active compounds read high
Summary of the method: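 Part of a panel of yeast mutants defective in DNA damage repair or cell cycle regulation. Each strain is grown with compound, and inhibition is calculated relative to solvent-treated cultures.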

[11] = NCI Yeast Anticancer Drug Screen. Data for the wt2 strain (AID 169);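 note: 0% = growth of vehicle-treated yeast cultures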; details: S. cerevisiae wt2 strain growth inhibition, active compounds read high
Summary of the method: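 Treated yeast vs. vehicle-treated yeast: growth inhibition determined.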

[12] = NCI Yeast Anticancer Drug Screen. Data for the mlh1 strain (AID 171);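 note: 0% = growth of vehicle-treated control cultures of the same strain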; details: S. cerevisiae mlh1 strain growth inhibition, active compounds read high
Summary of the method: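 A yeast strain with a defined genetic lesion serves as the test organism. Cultures receive compound or vehicle, and growth is measured.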

[13] = NCI Yeast Anticancer Drug Screen. Data for the sgs1 strain (AID 173);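 note: 0% = growth of vehicle-only control cultures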; details: S. cerevisiae sgs1 mutant, active compounds read high
Summary of the method: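 A genetically defined yeast mutant is incubated with the test compound, and its growth is compared to that of the same strain given vehicle.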

[14] = NCI Yeast Anticancer Drug Screen. Data for the mlh1 rad18 strain (AID 175); details: S. cerevisiae mlh1 rad18 strain growth inhibition, active compounds read high
Summary of the method: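 Steps: expose repair-defective yeast to compound; measure growth; express inhibition against vehicle-treated controls.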

[15] = NCI Yeast Anticancer Drug Screen. Data for the rad18 strain (AID 177); details: S. cerevisiae rad18 mutant growth inhibition, active compounds read high
Summary of the method: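 Measured value is growth inhibition of a yeast strain bearing a DNA repair alteration, referenced to vehicle-treated cells.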

[16] = at 5.0 µM (retest, dose inferred, filed as 0.5)
[17] = at 50.0 µM (retest, dose inferred, filed as 5.0)

Measured: growth inhibition

COc1ccc(N=Nc2ccc3oc(=O)c(C(=O)Nc4ccccc4)cc3c2)cc1
inactive: [1]; at 1.2 µM -19% | [1]; at 3.7 µM -2% | [2]; at 1.2 µM -4% | [2]; at 3.7 µM 2% | [2]; at 11.0 µM 67% | [3]; at 1.2 µM 6% | [3]; at 3.7 µM 45% | [4]; at 1.2 µM -2% | [4]; at 3.7 µM 7% | [4]; [16] 0% | [5]; at 1.2 µM -18% | [5]; at 3.7 µM 12% | [5]; [16] -12% | [6]; at 1.2 µM 4% | [6]; at 3.7 µM 25% | [7]; [16] 12% | [7]; [17] 48% | [8]; at 1.2 µM -12% | [8]; at 3.7 µM -10% | [8]; at 11.0 µM 48% | [9]; [16] -19% | [10]; at 1.2 µM -11% | [10]; at 3.7 µM 3% | [10]; [16] 29% | [11]; at 1.2 µM 1% | [11]; at 3.7 µM 14% | [12]; at 1.2 µM 25% | [12]; at 3.7 µM 31% | [13]; at 1.2 µM -9% | [13]; at 3.7 µM 18% | [14]; [16] 39% | [15]; at 1.2 µM -7% | [15]; at 3.7 µM 5%
active: [1]; at 11.0 µM 85% | [1]; at 33.0 µM 96% | [1]; at 100.0 µM 95% | [2]; at 33.0 µM 96% | [2]; at 100.0 µM 94% | [3]; at 11.0 µM 83% | [3]; at 33.0 µM 94% | [3]; at 100.0 µM 95% | [4]; at 11.0 µM 89% | [4]; at 33.0 µM 96% | [4]; [17] 95% | [4]; at 50.0 µM 87.7% | [4]; at 100.0 µM 96% | [5]; at 11.0 µM 82% | [5]; at 33.0 µM 97% | [5]; [17] 97% | [5]; at 50.0 µM 91.3% | [5]; at 100.0 µM 95% | [6]; at 11.0 µM 96% | [6]; at 33.0 µM 97% | [6]; at 100.0 µM 97% | [7]; at 50.0 µM 87.2% | [8]; at 33.0 µM 95% | [8]; at 100.0 µM 92% | [9]; [17] 95% | [9]; at 50.0 µM 85.3% | [10]; at 11.0 µM 71% | [10]; at 33.0 µM 96% | [10]; [17] 96% | [10]; at 50.0 µM 90.5% | [10]; at 100.0 µM 95% | [11]; at 11.0 µM 81% | [11]; at 33.0 µM 96% | [11]; at 100.0 µM 96% | [12]; at 11.0 µM 92% | [12]; at 33.0 µM 96% | [12]; at 100.0 µM 91% | [13]; at 11.0 µM 93% | [13]; at 33.0 µM 97% | [13]; at 100.0 µM 96% | [14]; [17] 95% | [14]; at 50.0 µM 85.7% | [15]; at 11.0 µM 84% | [15]; at 33.0 µM 95% | [15]; at 100.0 µM 96%

CCN(CC)CC(O)C1CCC(c2ccccc2)CC1 (stereo unspecified)
active: [1]; at 100.0 µM 78% | [4]; [17] 78% | [4]; at 50.0 µM 84.8% | [4]; at 100.0 µM 83% | [5]; [17] 76% | [5]; at 100.0 µM 79% | [6]; at 33.0 µM 89% | [6]; at 100.0 µM 98% | [7]; [17] 95% | [7]; at 50.0 µM 92.7% | [8]; at 100.0 µM 80% | [9]; [17] 70% | [10]; [17] 87% | [10]; at 50.0 µM 83% | [10]; at 100.0 µM 84% | [11]; at 100.0 µM 83% | [12]; at 100.0 µM 91% | [13]; at 33.0 µM 72% | [13]; at 100.0 µM 93% | [14]; [17] 86% | [15]; at 100.0 µM 78%
inactive: [1]; at 1.2 µM 2% | [1]; at 3.7 µM 11% | [1]; at 11.0 µM 22% | [1]; at 33.0 µM 52% | [2]; at 1.2 µM 1% | [2]; at 3.7 µM 10% | [2]; at 11.0 µM 5% | [2]; at 33.0 µM 13% | [2]; at 100.0 µM 40% | [3]; at 1.2 µM 4% | [3]; at 3.7 µM 6% | [3]; at 11.0 µM 15% | [3]; at 33.0 µM 23% | [3]; at 100.0 µM 68% | [4]; at 1.2 µM 5% | [4]; at 3.7 µM 12% | [4]; [16] 13% | [4]; at 11.0 µM 22% | [4]; at 33.0 µM 61% | [5]; at 1.2 µM 3% | [5]; at 3.7 µM 12% | [5]; [16] 11% | [5]; at 11.0 µM 16% | [5]; at 33.0 µM 42% | [5]; at 50.0 µM 36% | [6]; at 1.2 µM 13% | [6]; at 3.7 µM 34% | [6]; at 11.0 µM 41% | [7]; [16] 31% | [8]; at 1.2 µM 6% | [8]; at 3.7 µM 10% | [8]; at 11.0 µM 41% | [8]; at 33.0 µM 55% | [9]; [16] 28% | [9]; at 50.0 µM 65.3% | [10]; at 1.2 µM 1% | [10]; at 3.7 µM 8% | [10]; [16] 27% | [10]; at 11.0 µM 30% | [10]; at 33.0 µM 64% | [11]; at 1.2 µM 3% | [11]; at 3.7 µM 9% | [11]; at 11.0 µM 16% | [11]; at 33.0 µM 45% | [12]; at 1.2 µM 3% | [12]; at 3.7 µM 10% | [12]; at 11.0 µM 24% | [12]; at 33.0 µM 62% | [13]; at 1.2 µM 3% | [13]; at 3.7 µM 16% | [13]; at 11.0 µM 32% | [14]; [16] 36% | [14]; at 50.0 µM 68.9% | [15]; at 1.2 µM 7% | [15]; at 3.7 µM 12% | [15]; at 11.0 µM 13% | [15]; at 33.0 µM 32%
